# Laboratory results reported in PubChem BioAssay (NCI).
# Several values for one entry are separate records, joined by “and”; a condition that tells them apart may be missing. Identical values can stand only once. The panel holds about 83,000 compounds, 20% with a hit somewhere; the sample as a whole holds those more often.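 Cells were grown in 96-well plates and exposed to the test compound at a single concentration for 48 hours; results are reported as percent growth, with values below 10 considered active.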 Activity calls are given as the source filed them.
# Key:
# Assay in all cases: NCI-60 one-dose screen, 48 h (100 = growth as untreated, 0 = no growth, -100 = all killed)
# Conditions in all cases: 10 µM unless noted
# T-47D breast = test system: T-47D breast
# BT-549 breast = test system: BT-549 breast
# MDA-MB-435 melanoma = test system: MDA-MB-435 melanoma
# SW-620 colon = test system: SW-620 colon
# MCF7 breast = test system: MCF7 breast
# HCT-116 colon = test system: HCT-116 colon
# HCC-2998 colon = test system: HCC-2998 colon
# KM12 colon = test system: KM12 colon
Compound,growth (T-47D breast),growth (BT-549 breast),growth (MDA-MB-435 melanoma),growth (SW-620 colon),growth (MCF7 breast),growth (HCT-116 colon),growth (HCC-2998 colon),growth (KM12 colon)
Cc1ccc2c(n1)C(=O)C(Cl)=C(Nc1cccc(C(=O)OC(C)(C)C)c1)C2=O,59.1% (inactive),102% (inactive),97.9% (inactive),64.3% (inactive),53.3% (inactive),14% (inactive),113% (inactive),99.2% (inactive)
CCNCCOc1ccc(/C(=C(/CC)c2ccc(Cl)cc2)c2ccc(OCCCN(C)C)cc2)cc1,-60.2% (active),-91.7% (active),-74.2% (active),-62.1% (active),-82.5% (active),-72.4% (active),-84.2% (active),-85.3% (active)
CNC(=O)c1cc(Oc2ccc3c(c2)sc2nc(-c4ccc(N(C)C)cc4)cn23)ccn1,45.2% (inactive),36.5% (inactive),-37.8% (active),27.9% (inactive),11.2% (inactive),8.11% (active),0.825% (active),23.2% (inactive)
COC(=O)c1cccc(NC2=CC(=O)C(C)=C(C)C2=O)c1,64.4% (inactive),101% (inactive),101% (inactive),104% (inactive),71.3% (inactive),66.7% (inactive),110% (inactive),97.1% (inactive)
O=C(CCCCCCNC(=O)C(O)(O)C(F)(F)F)Nc1ccc(Cl)cc1,10.5% (inactive),45.9% (inactive),11.6% (inactive),5.2% (active),17.3% (inactive),3.99% (active),25.6% (inactive),20.6% (inactive)
COc1ccc(-c2c3c(cn2Cc2cccc(OC)c2)-c2oncc2CCC3)cc1,75.7% (inactive),105% (inactive),98.1% (inactive),96.4% (inactive),96.9% (inactive),96.9% (inactive),111% (inactive),83.1% (inactive)
CCOP(=O)(OCC)OC[C@]12CC[C@@H](C)[C@H](C)C1C1=CC[C@@H]3[C@@]4(C)CCCNC(C)(C)[C@@H]4CC[C@@]3(C)[C@]1(C)CC2 (stereo not given in full),38.2% (inactive),71.7% (inactive),28.4% (inactive),-54.7% (active),-59.8% (active),-84.5% (active),-55.1% (active),18.2% (inactive)
CC(Nc1c(C#N)cnc2ccc(-c3cncc(-c4n[nH]c(=O)o4)c3)cc12)c1ccccc1 (stereo not given),13.1% (inactive),-20.1% (active),24% (inactive),18.7% (inactive),8.39% (active),0.0701% (active),25.8% (inactive),17.1% (inactive)
C/C(=N\NC(=O)Nc1ccccc1)c1nnn(-c2ccc([N+](=O)[O-])cc2)c1C,98.2% (inactive),111% (inactive),104% (inactive),104% (inactive),97.9% (inactive),99.5% (inactive),106% (inactive),101% (inactive)
O=C(CCCCCCNC(=O)C(O)(O)C(F)(F)F)Nc1ncc(-c2ccccc2)s1,8.47% (active),-9.98% (active),0.873% (active),0.575% (active),11.7% (inactive),2.27% (active),-46.1% (active),-28.7% (active)
O=C(CCCCCCNC(=O)c1csc(Br)n1)NO,6.1% (active),88.4% (inactive),12% (inactive),7.18% (active),26.7% (inactive),3.29% (active),63% (inactive),56.8% (inactive)
N#C/C(=C\c1cccc2c1OCO2)C(=O)Nc1sc2c(c1C#N)CCCC2,93.8% (inactive),107% (inactive),103% (inactive),106% (inactive),97.6% (inactive),98.4% (inactive),120% (inactive),103% (inactive)
COc1ccc2c(c1)C=CC1(O2)Oc2ccc(OC)cc2C=C1C (stereo not given),45% (inactive),26.5% (inactive),-35.3% (active),29.8% (inactive),12.1% (inactive),12.4% (inactive),24.1% (inactive),27.9% (inactive)
C[C@]12CC[C@H]3[C@@H](CC=C4C[C@@H](O)CC[C@@]43C)[C@@H]1CC[C@@H]2[C@](C)(O)CCc1cccnc1,36.3% (inactive),47.7% (inactive),64% (inactive),83.1% (inactive),35.2% (inactive),51.9% (inactive),86.7% (inactive),70.2% (inactive)
O=C1[C@H]2Cc3c([nH]c4ccccc34)[C@H](c3ccc(Br)cc3)N2C(=O)CN1C1CCN(CC2CCCCC2)CC1,97.9% (inactive),96.5% (inactive),85.1% (inactive),79.7% (inactive),25.8% (inactive),18% (inactive),67.8% (inactive),77% (inactive)
CCc1cc(O)ccc1Nc1cc(-c2ccc(-n3cccn3)cc2)[nH]n1,35.7% (inactive),85.7% (inactive),33% (inactive),63.1% (inactive),34.3% (inactive),39% (inactive),61.5% (inactive),16.6% (inactive)
CC(=C(c1ccc(OCCCN(C)C)cc1)c1ccc(OCCCN(C)C)cc1)c1ccc(Cl)cc1,74.9% (inactive),109% (inactive),89.3% (inactive),87.8% (inactive),37.9% (inactive),64.6% (inactive),81.7% (inactive),84.2% (inactive)
CCCCN1C(=O)/C(=c2\sc3n(c2=O)C2C(NN=3)N(CC)C(=O)N2CC)c2cc(C)ccc21 (stereo not given),93.8% (inactive),96.3% (inactive),84.5% (inactive),95.1% (inactive),80% (inactive),85.3% (inactive),109% (inactive),94.1% (inactive)
Cc1ccc(/C=N/Nc2nc(Nc3ccccc3)nc(Nc3ccc(S(N)(=O)=O)cc3)n2)cc1,54.5% (inactive),76.5% (inactive),69.4% (inactive),92.3% (inactive),26.5% (inactive),51.3% (inactive),74.1% (inactive),66% (inactive)
COc1cc(/C=N\NC(=O)c2ccc3nc(-c4ccc(Br)cc4)[nH]c3c2)cc(OC)c1OC,9.41% (active),38% (inactive),52.5% (inactive),79.1% (inactive),6.5% (active),18% (inactive),73.1% (inactive),47.1% (inactive)
C#C[C@]1(O)CC[C@H]2[C@@H]3CC=C4c5sc(N(C)c6ccccc6)nc5CC[C@]4(C)[C@H]3CC[C@@]21C,75.2% (inactive),74.6% (inactive),89.9% (inactive),92.3% (inactive),67.3% (inactive),48.4% (inactive),109% (inactive),54.6% (inactive)
N#Cc1nc(-c2ccccc2)oc1N1CCC(C2(C(F)(F)F)N=N2)CC1,95.6% (inactive),136% (inactive),101% (inactive),98.8% (inactive),89.1% (inactive),104% (inactive),107% (inactive),96.2% (inactive)
COC(=O)N1CCN(CCNCc2ccc(NC(=O)c3ccc(C)c(C#Cc4cnc5cccnn45)c3)cc2C(F)(F)F)CC1,34% (inactive),24.1% (inactive),-21.8% (active),14.6% (inactive),-6.54% (active),4.9% (active),14.4% (inactive),4.91% (active)
Cn1c2nc3ccccc3c-2cc2ccccc21,37.4% (inactive),101% (inactive),39.5% (inactive),28.3% (inactive),10.9% (inactive),22.1% (inactive),52.9% (inactive),31.8% (inactive)
CSc1ccc(/C(=N/N=C(N)N)c2ccc(Cl)cc2)cc1,50.5% (inactive),-37.3% (active),-30.1% (active),2.54% (active),0.167% (active),-27.7% (active),-68.2% (active),5.79% (active)
NC(N)=NS(=O)(=O)c1ccc(N=Nc2c(N)nn(-c3ccc([N+](=O)[O-])cc3[N+](=O)[O-])c2N)cc1,104% (inactive),123% (inactive),103% (inactive),101% (inactive),96.2% (inactive),101% (inactive),113% (inactive),101% (inactive)
Cc1cc2nc3c4cc(C#N)ccc4n(CCN(C)C)c3nc2cc1C,20.2% (inactive),-28.3% (active),-27.4% (active),-9.39% (active),2.34% (active),-33.3% (active),-73% (active),-3.36% (active)
COc1cc(-c2nc(-c3ccccc3)[nH]c2-c2ccnc(NCCCNS(=O)(=O)c3ccc(C(F)(F)F)cc3)n2)ccc1Cl,44.2% (inactive) and 21.1% (inactive),44.7% (inactive) and 67.2% (inactive),29.4% (inactive) and 27.5% (inactive),46.8% (inactive) and 55.9% (inactive),9.62% (active) and 18.3% (inactive),16.3% (inactive) and 17.4% (inactive),48.5% (inactive) and 51% (inactive),25% (inactive) and 32.5% (inactive)
CCc1cc(OC(=O)N2CCN(CCC(C)(COC(C)(C)C)COC(C)(C)C)CC2)ccc1Nc1cc(-c2ccc(-n3cccn3)cc2)[nH]n1,61% (inactive),108% (inactive),85.3% (inactive),94.8% (inactive),50.1% (inactive),66.3% (inactive),91.5% (inactive),85.6% (inactive)
Cc1ccc(NC2=C(Cl)C(=O)c3nc(C)ccc3C2=O)c(C)c1,-46.1% (active),62.9% (inactive),-90% (active),-29.4% (active),-64.4% (active),-67.7% (active),64.6% (inactive),44.9% (inactive)
